Experimental data from PubChem BioAssay (NCI).
Compounds without any hit were thinned out: in the full panel of roughly 83,000, 20% have a hit.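 Compound tested at a single concentration for 48 hours in 96-well plates; a percent growth value below 10 was scored as active.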 The source made the active and inactive calls.

Legend:
Experiment in all cases: NCI-60 one-dose screen, 48 h (100 = growth as untreated, 0 = no growth, -100 = all killed)
Settings in all cases: 10 µM unless noted
SK-MEL-2 melanoma = system: SK-MEL-2 melanoma
EKVX NSCLC = system: EKVX NSCLC
SN12C renal = system: SN12C renal
UO-31 renal = system: UO-31 renal
TK-10 renal = system: TK-10 renal
ACHN renal = system: ACHN renal
CAKI-1 renal = system: CAKI-1 renal
A498 renal = system: A498 renal
MOLT-4 leukemia = system: MOLT-4 leukemia
SR leukemia = system: SR leukemia
RPMI-8226 leukemia = system: RPMI-8226 leukemia
OVCAR-8 ovarian = system: OVCAR-8 ovarian
OVCAR-5 ovarian = system: OVCAR-5 ovarian
OVCAR-4 ovarian = system: OVCAR-4 ovarian
SK-OV-3 ovarian = system: SK-OV-3 ovarian
OVCAR-3 ovarian = system: OVCAR-3 ovarian
HS 578T breast = system: HS 578T breast
NCI/ADR-RES ovarian = system: NCI/ADR-RES ovarian
CCRF-CEM leukemia = system: CCRF-CEM leukemia
IGROV1 ovarian = system: IGROV1 ovarian

Measured: growth

COc1ccc(-c2nc3sccn3c2/C=C/C(=O)c2cc(OC)c(OC)c(OC)c2)cc1
inactive: SK-MEL-2 melanoma 43.9% | EKVX NSCLC 60% | SN12C renal 62.5% | UO-31 renal 17.6% | TK-10 renal 82.7% | ACHN renal 55.7% | CAKI-1 renal 42.4% | A498 renal 84.9% | MOLT-4 leukemia 29.8% | SR leukemia 55.4% | OVCAR-8 ovarian 49.9% | OVCAR-5 ovarian 103% | OVCAR-4 ovarian 54.7% | SK-OV-3 ovarian 68.5% | OVCAR-3 ovarian 53.7% | HS 578T breast 71.1% | NCI/ADR-RES ovarian 47.5%
active: RPMI-8226 leukemia -39.1%

O=C1Nc2cc(-c3ccncc3)ccc2/C1=C/c1ccc[nH]1
inactive: SK-MEL-2 melanoma 106% | EKVX NSCLC 46.9% | SN12C renal 99.5% | UO-31 renal 73.7% | TK-10 renal 95.7% | ACHN renal 54% | CAKI-1 renal 87.9% | CCRF-CEM leukemia 104% | MOLT-4 leukemia 96.4% | SR leukemia 15% | RPMI-8226 leukemia 81.8% | OVCAR-8 ovarian 101% | OVCAR-5 ovarian 76.9% | OVCAR-4 ovarian 37.3% | SK-OV-3 ovarian 93.3% | IGROV1 ovarian 80.8% | OVCAR-3 ovarian 85.2% | HS 578T breast 107% | NCI/ADR-RES ovarian 94.6%

CC[C@H](CC[C@@H](C)[C@H]1CC[C@H]2[C@@H]3CC=C4C[C@@H](OCCc5nn[nH]n5)CC[C@]4(C)[C@H]3CC[C@]12C)C(C)C
inactive: SK-MEL-2 melanoma 111% | EKVX NSCLC 102% | SN12C renal 108% | UO-31 renal 99.5% | TK-10 renal 101% | ACHN renal 105% | CAKI-1 renal 105% | CCRF-CEM leukemia 103% | MOLT-4 leukemia 100% | SR leukemia 105% | RPMI-8226 leukemia 113% | OVCAR-8 ovarian 108% | OVCAR-5 ovarian 108% | OVCAR-4 ovarian 104% | SK-OV-3 ovarian 96.8% | IGROV1 ovarian 100% | OVCAR-3 ovarian 103% | HS 578T breast 113% | NCI/ADR-RES ovarian 98.3%

C#CCNC(=O)[C@H](Cc1ccccc1)NC(=O)[C@]12CC[C@@H](C(=C)C)[C@@H]1[C@H]1CC[C@@H]3[C@@]4(C)Cc5c([nH]c6ccccc56)C(C)(C)[C@@H]4CC[C@@]3(C)[C@]1(C)CC2
inactive: SK-MEL-2 melanoma 95.5% | EKVX NSCLC 94% | SN12C renal 93.6% | UO-31 renal 90.3% | TK-10 renal 90.4% | ACHN renal 94.8% | CAKI-1 renal 86.8% | CCRF-CEM leukemia 91.6% | MOLT-4 leukemia 93.7% | SR leukemia 88.5% | RPMI-8226 leukemia 82.9% | OVCAR-8 ovarian 96.5% | OVCAR-5 ovarian 95.8% | OVCAR-4 ovarian 108% | SK-OV-3 ovarian 95.4% | IGROV1 ovarian 110% | OVCAR-3 ovarian 96.5% | HS 578T breast 113% | NCI/ADR-RES ovarian 97.2%

CCCCOc1ccc(/C=N/Nc2cc(C)nc3ccc(Cl)cc23)cc1
active: SN12C renal -81.6% | UO-31 renal -96.1% | ACHN renal -95.5% | CCRF-CEM leukemia -5.7% | MOLT-4 leukemia -36.9% | SR leukemia -20.8% | RPMI-8226 leukemia -31.6% | OVCAR-8 ovarian -58.5% | OVCAR-4 ovarian 5.29% | IGROV1 ovarian -71.6% | OVCAR-3 ovarian -76.7%
inactive: SK-MEL-2 melanoma 67.6% | EKVX NSCLC 60% | TK-10 renal 36.8% | CAKI-1 renal 35.1% | OVCAR-5 ovarian 88.9% | SK-OV-3 ovarian 79.5% | HS 578T breast 47.7% | NCI/ADR-RES ovarian 58.7%

Nc1c(Cl)cc([N+](=O)[O-])cc1Br
inactive: SK-MEL-2 melanoma 121% | EKVX NSCLC 89.1% | SN12C renal 97% | UO-31 renal 90% | TK-10 renal 115% | ACHN renal 112% | CAKI-1 renal 85.4% | CCRF-CEM leukemia 104% | MOLT-4 leukemia 105% | SR leukemia 99.5% | RPMI-8226 leukemia 86.8% | OVCAR-8 ovarian 93.9% | OVCAR-5 ovarian 103% | OVCAR-4 ovarian 102% | SK-OV-3 ovarian 110% | IGROV1 ovarian 114% | OVCAR-3 ovarian 102% | HS 578T breast 105% | NCI/ADR-RES ovarian 95%

Cc1cc2nc(-c3ccccc3)c(-c3ccccc3)nc2cc1C
inactive: SK-MEL-2 melanoma 107% | EKVX NSCLC 89.2% | SN12C renal 92.8% | UO-31 renal 113% | TK-10 renal 125% | ACHN renal 114% | CAKI-1 renal 98.7% | CCRF-CEM leukemia 99.4% | MOLT-4 leukemia 89% | SR leukemia 76.9% | RPMI-8226 leukemia 88.1% | OVCAR-8 ovarian 108% | OVCAR-5 ovarian 115% | OVCAR-4 ovarian 98.9% | SK-OV-3 ovarian 108% | IGROV1 ovarian 112% | OVCAR-3 ovarian 113% | HS 578T breast 118% | NCI/ADR-RES ovarian 93.1%

O=S(=O)(NCCCNc1nccc(-c2c(-c3cccc(O)c3)nc3occn23)n1)c1ccc(Br)cc1
inactive: SK-MEL-2 melanoma 54.3% | EKVX NSCLC 105% | SN12C renal 80.3% | UO-31 renal 90.8% | TK-10 renal 135% | ACHN renal 84.9% | CAKI-1 renal 75.6% | CCRF-CEM leukemia 87.9% | MOLT-4 leukemia 72.9% | SR leukemia 89.8% | RPMI-8226 leukemia 86.4% | OVCAR-8 ovarian 86% | OVCAR-5 ovarian 137% | OVCAR-4 ovarian 118% | SK-OV-3 ovarian 94% | IGROV1 ovarian 79.2% | OVCAR-3 ovarian 102% | HS 578T breast 91.6% | NCI/ADR-RES ovarian 107%

O=C(CSc1nc2sc3c(c2c(=O)n1Cc1ccccc1)CCCC3)N1CCN(c2ccccc2)CC1
inactive: SK-MEL-2 melanoma 106% | EKVX NSCLC 99.6% | SN12C renal 110% | UO-31 renal 76.8% | TK-10 renal 104% | ACHN renal 104% | CAKI-1 renal 92.9% | CCRF-CEM leukemia 97.7% | MOLT-4 leukemia 92.8% | SR leukemia 101% | RPMI-8226 leukemia 94.1% | OVCAR-8 ovarian 97.9% | OVCAR-5 ovarian 102% | OVCAR-4 ovarian 96.1% | SK-OV-3 ovarian 92.1% | IGROV1 ovarian 103% | OVCAR-3 ovarian 106% | HS 578T breast 101% | NCI/ADR-RES ovarian 94.8%

COc1ccc(C(=O)c2cc(C)c(OC)c(C)c2)c(OC)c1O
active: SK-OV-3 ovarian -10.5% | OVCAR-3 ovarian -15.8% | NCI/ADR-RES ovarian 1.87%
inactive: SK-MEL-2 melanoma 26.8% | EKVX NSCLC 59.2% | SN12C renal 28.8% | UO-31 renal 36.6% | TK-10 renal 58.5% | ACHN renal 22.5% | CAKI-1 renal 39.5% | CCRF-CEM leukemia 16.3% | MOLT-4 leukemia 23.4% | SR leukemia 18.8% | RPMI-8226 leukemia 25.9% | OVCAR-8 ovarian 11.3% | OVCAR-5 ovarian 46.9% | OVCAR-4 ovarian 41.1% | IGROV1 ovarian 25.9% | HS 578T breast 18.1%

COc1ccccc1/C=N/NC1=NC2C(N1)N(C)C(=O)N2C (configuration not stated)
inactive: SK-MEL-2 melanoma 104% | EKVX NSCLC 99.8% | SN12C renal 100% | UO-31 renal 86.2% | TK-10 renal 125% | ACHN renal 102% | CAKI-1 renal 91.7% | A498 renal 97.4% | MOLT-4 leukemia 102% | SR leukemia 110% | RPMI-8226 leukemia 119% | OVCAR-8 ovarian 103% | OVCAR-5 ovarian 102% | OVCAR-4 ovarian 106% | SK-OV-3 ovarian 95.4% | IGROV1 ovarian 96.4% | OVCAR-3 ovarian 107% | HS 578T breast 95.1% | NCI/ADR-RES ovarian 105%

O=C1OC(=O)C2C1CC=CC2c1ccccc1 (configuration not stated)
inactive: SK-MEL-2 melanoma 97.3% | EKVX NSCLC 90.9% | SN12C renal 87.6% | UO-31 renal 88.9% | TK-10 renal 102% | ACHN renal 104% | CAKI-1 renal 102% | CCRF-CEM leukemia 84.2% | MOLT-4 leukemia 90.6% | SR leukemia 55% | RPMI-8226 leukemia 93.8% | OVCAR-8 ovarian 95.3% | OVCAR-5 ovarian 85.6% | OVCAR-4 ovarian 83.4% | SK-OV-3 ovarian 81.8% | IGROV1 ovarian 84.6% | OVCAR-3 ovarian 104% | HS 578T breast 76.7% | NCI/ADR-RES ovarian 91.1%

O=C(N/N=C/c1ccncc1)c1ccccc1Nc1cccc(C(F)(F)F)c1
inactive: SK-MEL-2 melanoma 99.3% | EKVX NSCLC 91.7% | SN12C renal 90.8% | UO-31 renal 60.9% | TK-10 renal 102% | ACHN renal 90.5% | CAKI-1 renal 117% | A498 renal 71.9% | MOLT-4 leukemia 72.2% | RPMI-8226 leukemia 52.3% | OVCAR-8 ovarian 79.1% | OVCAR-4 ovarian 66% | SK-OV-3 ovarian 86.4% | IGROV1 ovarian 86.8% | OVCAR-3 ovarian 64.7% | HS 578T breast 103% | NCI/ADR-RES ovarian 70.7%
active: SR leukemia 4.74%

COc1cc2nc(-c3ccc(C(F)(F)F)cc3)cc(OCCCN3CCC(O)CC3)c2cc1OC
active: CAKI-1 renal -6.95% | RPMI-8226 leukemia 9.93%
inactive: SK-MEL-2 melanoma 47.6% | EKVX NSCLC 59.8% | SN12C renal 37.4% | UO-31 renal 24.2% | TK-10 renal 85.7% | ACHN renal 31.2% | CCRF-CEM leukemia 34.2% | MOLT-4 leukemia 35.3% | SR leukemia 10.9% | OVCAR-8 ovarian 44.1% | OVCAR-5 ovarian 42.8% | OVCAR-4 ovarian 59.7% | SK-OV-3 ovarian 65.8% | IGROV1 ovarian 27.2% | OVCAR-3 ovarian 64% | HS 578T breast 64.7% | NCI/ADR-RES ovarian 37.6%

COc1ccc(Nn2c(SCC(=O)Nc3nc(-c4ccc(Cl)cc4)cs3)nc(C)c2C)cc1
inactive: SK-MEL-2 melanoma 90.5% | EKVX NSCLC 41.9% | SN12C renal 67.2% | UO-31 renal 39.4% | TK-10 renal 68.5% | ACHN renal 52% | CAKI-1 renal 34.4% | A498 renal 69.5% | MOLT-4 leukemia 36.1% | SR leukemia 40.3% | RPMI-8226 leukemia 35.7% | OVCAR-8 ovarian 43.9% | OVCAR-5 ovarian 111% | OVCAR-4 ovarian 37% | SK-OV-3 ovarian 77.8% | IGROV1 ovarian 70.9% | OVCAR-3 ovarian 60.7% | HS 578T breast 86.1% | NCI/ADR-RES ovarian 23.1%

Cc1ccc(C2C3CC4CCCCC4N3[C@@]3(C(=O)Nc4cc(Cl)ccc43)C2C(=O)c2nc3ccccc3[nH]2)cc1 (some centres not stated)
active: MOLT-4 leukemia 2.61% | RPMI-8226 leukemia 9.27%
inactive: SK-MEL-2 melanoma 59.7% | EKVX NSCLC 27.3% | SN12C renal 44.8% | UO-31 renal 19.8% | TK-10 renal 39.6% | ACHN renal 40.5% | CAKI-1 renal 16.5% | CCRF-CEM leukemia 27.8% | SR leukemia 21.2% | OVCAR-8 ovarian 56.7% | OVCAR-5 ovarian 49% | OVCAR-4 ovarian 30.6% | SK-OV-3 ovarian 77.6% | IGROV1 ovarian 26.4% | OVCAR-3 ovarian 33.4% | HS 578T breast 61% | NCI/ADR-RES ovarian 41.7%
